Results from PubChem BioAssay AID624331 (National Center for Advancing Translational Sciences (NCATS), 2012).
Results filed as inconclusive are left out. Activity calls are given as the source filed them. Calls follow the shape of the dose curve; as a rule, active = well fitted activation curve with a large enough effect; inconclusive = small, poorly fitted or top-dose-only effect; inactive = no such curve, though single readings can be large or run the other way.

Test: qHTS assay for re-activators of p53 using a Luc reporter: Hit Validation with no p53 Expressed; as to activity change, positive = activation: 0% is about no effect
Details: p53-null cells, luciferase reporter counter-screen; series mostly up to 46.1 µM; activity change, positive = activation: at the top concentration
Summary of the method: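 Counter-screen of primary hits in a cell line not transfected with p53, in Opti-MEM with 10% FBS; compounds at several concentrations (10 mM stock, 1:5; top 46.1 µM in well), 24 h at 37 deg C, 5% CO2. Luminescence read after 10 min with Amplite reagent.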
Potency is read from the fitted curve at half-maximal effect.

SMILES | activity change, positive = activation | Potency
Cc1csc(SCC(=O)Nc2ccc(C)c(F)c2)n1 | -5.54% (inactive) | –
COc1ccc(CCC(=O)NC(C)C2CCCO2)cc1 (stereo not given) | -46.1% (inactive) | –
Cc1ccc(C)c(N2CCN(C(=O)CCc3nc(-c4ccccc4C(F)(F)F)no3)CC2)c1 | 65.2% (inactive) | –
Cc1nn2cc(-c3ccc(-c4ccccc4)cc3)nc2s1 | – | 0.731 µM (active)
O=C(/C=C\Nc1cccc(F)c1)c1ccc2c(c1)OCO2 | -22.4% (inactive) | –
Oc1c(CN2CCOCC2)cc(COCc2ccccc2)c2cccnc12 | -61.3% (inactive) | –
Cc1ccsc1/C=N/Nc1nc2ccccc2[nH]1 | 50.1% (inactive) | –
Cc1ccc(C(=O)c2cc([N+](=O)[O-])ccc2N2CCCCC2)cc1C | -48.2% (inactive) | –
Cn1cc(Cl)c(C(=O)Nc2nc3ccccc3s2)n1 | 36.7% (inactive) | –
O=C(Nc1cccnc1)Nc1ccc(Br)cc1Cl | -23.6% (inactive) | –
CCOc1ccc2c(c1)C(C)=CC(C)(C)N2S(=O)(=O)c1ccc(NC(C)=O)cc1 | -47.8% (inactive) | –
CC(=O)Nc1cccc(C(=O)N/N=C/c2ccccc2F)c1 | 92.9% (inactive) | –
CC(=O)N(C)c1ccc(NC(=O)CCN2C(=O)c3ccccc3C2=O)cc1 | -23.3% (inactive) | –
Cc1cccnc1NC(=O)/C=C/c1ccc2c(c1)OCO2 | 66.3% (inactive) | –
CC(C)c1ccc(OCC(=O)NC(C)c2ccccc2)cc1 (stereo not given) | 97.3% (inactive) | –
O=C1/C(=C/c2ccco2)SC(=S)N1CCC(=O)N1CCCCC1CCO (stereo not given) | 149% (inactive) | –
O=[N+]([O-])c1cc(C(F)(F)F)ccc1NCCc1c[nH]c2ccccc12 | -38.7% (inactive) | –
CCOC(=O)c1c(NC(=O)C2COc3ccccc3O2)sc2c1CCN(Cc1ccccc1)C2 (stereo not given) | 7.72% (inactive) | –
CCOc1ccc(/C=N/NC(=O)CN2CCSCC2)cc1 | -8.87% (inactive) | –
Cc1ccc(NC(=O)c2ccc(OC(=O)C(C)Oc3ccc(Cl)cc3C)cc2)cc1 (stereo not given) | 26.8% (inactive) | –

SMILES | activity change, positive = activation | Potency
CCCCCNC(=O)N[C@H](C(=O)O)C(C)C | 56.2% (inactive) | –
Cc1nc(SCC(=O)Nc2nccs2)c(C#N)c(C)c1C | 9.01% (inactive) | –
CCOc1ccc2cc(C#N)c(SCC(=O)OC)nc2c1 | 90% (inactive) | –
CN(C)/C=N/c1cnc(C(=O)c2ccc(Cl)cc2)n1C | 33.5% (inactive) | –
CN(C)c1ccc(/C=N/Nc2nncc3ccccc23)cc1 | 59.1% (inactive) | –
O=C(NC(=S)NCCc1ccccc1)C1CCCCC1 | -17% (inactive) | –
O=C(CNS(=O)(=O)c1cccc(Cl)c1)Nc1ccc(-c2nc3ccccc3s2)cc1 | 58.9% (inactive) | –
O=C(NNC(=S)NC1CCCCC1)c1cccs1 | 2.52% (inactive) | –
O=c1oc2ccccc2cc1-c1cn(-c2ccccc2)c(=S)[nH]1 | -52.3% (inactive) | –
C=CCSC1=N/C(=C\c2cc(OCC)c(OC(C)=O)c([N+](=O)[O-])c2)C(=O)S1 | -60.9% (inactive) | –
Cc1cc(NC(=O)c2c(F)c(F)c(F)c(F)c2F)no1 | 1.86% (inactive) | –
CCC(=O)c1ccc(OC(=O)Cc2ccc(OC)cc2)cc1 | -69% (inactive) | –
COc1ccc(-c2cc3ccc(F)cc3cn2)cc1 | -5.54% (inactive) | –
Cc1cc(C)nc(CC(N)=O)n1 | 10.8% (inactive) | –
O=C(N/N=C1\CCc2ccccc21)c1ccccc1O | 10.7% (inactive) | –
CS(=O)(=O)n1nc(-c2ccc(Cl)cc2)nc1SCc1ccccc1 | 68.8% (inactive) | –
CC(/C=N/Nc1nc2ccccc2[nH]1)=C\c1ccccc1 | – | 0.116 µM (active)
COc1ccc(-c2coc3cc(O[C@@H]4O[C@H](CO)[C@@H](O)[C@H](O)[C@H]4O)ccc3c2=O)cc1 | 8.1% (inactive) | –
O=C(Nc1ccc(COc2ccccc2)cc1)c1cccc([N+](=O)[O-])c1 | 5.64% (inactive) | –
O=C(NC12CC3CC(CC(C3)C1)C2)c1ccc(-c2cccc(Cl)c2)o1 | 79.9% (inactive) | –
